# ROC1-CUL1 inh: blocks human RBX1-Cullin-1 di-ubiquitin formation. P62877+Q13616. in vitro K48 di-Ub FRET, acceptor:donor ratio, 45 min. inhibition, % at 10 µM. 140,000 tested, 0.6% active; in the data active = inhibition above about 25%
# Target sequence (P62877 whole entry, looked up): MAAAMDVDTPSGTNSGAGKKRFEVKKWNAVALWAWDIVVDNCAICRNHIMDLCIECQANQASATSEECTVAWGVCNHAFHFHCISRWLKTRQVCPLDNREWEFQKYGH
# Target sequence (Q13616 whole entry, looked up): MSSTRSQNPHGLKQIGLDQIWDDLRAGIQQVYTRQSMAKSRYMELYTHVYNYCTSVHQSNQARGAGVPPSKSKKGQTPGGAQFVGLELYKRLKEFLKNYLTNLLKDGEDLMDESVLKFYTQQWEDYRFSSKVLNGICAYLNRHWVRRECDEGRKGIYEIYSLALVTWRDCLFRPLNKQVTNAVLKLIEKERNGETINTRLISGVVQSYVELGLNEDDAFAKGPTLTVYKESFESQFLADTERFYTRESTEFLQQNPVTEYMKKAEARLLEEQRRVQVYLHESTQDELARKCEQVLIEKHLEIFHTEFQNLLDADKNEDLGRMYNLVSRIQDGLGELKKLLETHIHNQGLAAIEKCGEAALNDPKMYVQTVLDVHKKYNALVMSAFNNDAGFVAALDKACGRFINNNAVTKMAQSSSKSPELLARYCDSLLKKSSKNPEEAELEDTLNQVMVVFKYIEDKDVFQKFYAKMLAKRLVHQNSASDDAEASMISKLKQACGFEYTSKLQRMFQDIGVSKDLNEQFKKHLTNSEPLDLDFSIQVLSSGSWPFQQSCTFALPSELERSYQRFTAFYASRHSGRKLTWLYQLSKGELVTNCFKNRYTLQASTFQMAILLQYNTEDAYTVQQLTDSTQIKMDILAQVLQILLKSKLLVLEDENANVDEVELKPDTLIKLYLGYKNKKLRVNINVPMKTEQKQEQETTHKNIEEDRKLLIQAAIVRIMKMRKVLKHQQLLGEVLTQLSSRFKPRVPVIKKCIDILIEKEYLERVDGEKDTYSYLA
# * hit, by the source's call. This is one part of a sample in which hits are shown more often than they occur.
SMILES,ROC1-CUL1 inh
Cc1ccc(C)c(/C=C2\C(=O)ON=C2c2ccccc2)c1,-1.4
Cc1cccc(NC(=O)CN2C(=O)S/C(=C\c3ccc(Sc4ccccc4)o3)C2=O)c1,-5.7
Cc1ccc2cccc(OS(=O)(=O)c3ccc(Cl)cc3)c2n1,-0.9
COc1ccc(Br)cc1CNc1ccc2[nH]c(=O)[nH]c2c1,0.7
Cc1ccc(NC(=O)CN2C(=O)S/C(=C\c3ccc(-c4cc(C(=O)O)ccc4Cl)o3)C2=O)cc1C,7.7
CCc1cccc2c(/C=C3/C(=O)NC(=S)N(CC)C3=O)cn(CCOc3ccccc3Cl)c12,-1.7
CCN(CC)c1ccc(/C=C2/N=C(c3ccc(OC)c(OC)c3)OC2=O)cc1,21.3
O=C1NC(=S)N(c2ccccc2)C(=O)/C1=C\c1ccc(-c2ccc(F)cc2)o1,2.5
CCOC(=O)c1c(C)sc(-c2c(-c3ccccc3)[nH]c3[nH]c(=O)[nH]c(=O)c23)c1O,-0.7
COC(=O)COc1ccccc1/C=C1/C(=O)N(c2ccc(Cl)cc2)C(=S)N1C,-9.0
Cc1ccc(OCC(=O)Nc2cc(Cl)c(Cl)cc2Cl)cc1,1.9
COc1ccc(OC)c(C2C3=C(N=c4s/c(=C/c5cccc(O)c5)c(=O)n42)c2ccccc2CC3)c1 (centres undefined),2.9
CC1(N2CCCCC2)C(=O)c2ccccc2C1=O,0.5
COC(=O)C1C(=N)OC2=C(C(=O)CCC2)C1c1cccnc1 (centres undefined),4.0
CS(=O)(=O)c1ccc([N+](=O)[O-])cn1,63.0*
N#Cc1c(Cl)ncc2c1N(O)c1ccccc1C2OC(=O)c1cccc(Cl)c1 (centres undefined),4.5
CC(C)(C)c1cc(/C=C2\N=C(SCc3ccccc3Cl)SC2=O)cc(C(C)(C)C)c1O,4.8
COc1cc(CN2CCCN(c3nc(C)c4cc(C)c(C)cc4n3)CC2)ccc1F,8.2
O=C1N(Cc2cccc(F)c2F)CCCC1(O)CNC1CCCC1 (centres undefined),94.3*
CC(=O)Oc1c(Br)cc2oc(=O)sc2c1Br,33.7*
Oc1ccc(NCc2ccc(Cl)cc2)cc1,93.6*
O=C(c1cc(COc2ccccc2)[nH]n1)N1CCC(O)(c2ccccc2)CC1,-5.6
COc1cccc(N2C(=O)CN(CCC(C)C)CC2C)c1 (centres undefined),16.2
C[N+](C)=C1C=CC(=C2C=C(C(C)(C)C)OC(C(C)(C)C)=C2)C=C1,9.5
COc1cccc(/C=C2\SC(=Nc3ccc(C)c(Cl)c3)NC2=O)c1OCC(=O)O,97.0*
SMILES,ROC1-CUL1 inh
CN(C)c1nc2nonc2nc1N1CCCCC1CCn1cccn1 (centres undefined),4.3
O=C1N(Cc2cccc(F)c2F)CCCC1(O)CNC1CCC1 (centres undefined),-6.9
O=C(/C=C/c1ccco1)NCc1cccc(CNC(=O)/C=C/c2ccco2)c1,96.8*
S=C(Nc1ccc(Cl)cc1)Nc1ccc(Br)cn1,-3.7
CCOc1cc(/C=C2\C(=O)N(c3ccccc3)C(=S)N2c2ccc(CC)cc2)c(Br)cc1O,2.9
N#Cc1ccccc1CN1C(=O)S/C(=C\c2ccc(-c3ccc(C(=O)O)c(Cl)c3)o2)C1=O,-0.5
CCOC(=O)c1cc(-c2ccc(C(c3c(C)[nH][nH]c3=O)c3c(C)[nH][nH]c3=O)o2)ccc1Cl,67.2*
CCN1C(=O)N=C(Cc2ccc(Br)cc2)C1=O,-16.0
Cc1ccc(-n2c(Cl)c(Cl)nc(Cl)c2=O)cc1,45.0*
COc1cc(OC)cc(C2c3c(n[nH]c3C(C)C)OC(=N)C2C#N)c1 (centres undefined),-5.8
CC(C)(C)c1cc(Br)ccc1OCC(=O)Nc1ccccc1,0.1
CCOC(=O)c1nn(-c2ccc3c(c2)OCCO3)cc1O,2.1
O=C(O)C#CC12CC3CC(CC(C3)C1)C2,-0.1
O=C(/C=C/c1ccco1)NCC12CC3CC(C1)CC(CNC(=O)/C=C/c1ccco1)(C3)C2,103.3*
CCC(=O)N(C)C(Cc1ccc(F)cc1F)C1CCN(C(=O)c2cccc(Cl)c2)CC1 (centres undefined),1.1
O=c1/c(=C\c2ccco2)sc2n1C(c1cccs1)C1=C(N=2)c2ccccc2CC1 (centres undefined),28.1*
COCCC(=O)N1CCC(N2CCC(C(=O)NCCc3ccccc3)CC2)CC1,2.6
NC(=O)c1c(NC(=O)c2cc(-c3ccccc3)nc3ccccc23)sc2c1CCCCCC2,5.6
NS(=O)(=O)c1ccc(NC(=O)CSCCOC(=O)/C=C/c2ccco2)cc1,18.7
O=C1NC(=S)N(c2ccccc2)C(=O)/C1=C/c1cc(Br)ccc1O,1.9
CCCOC(=O)c1nc(C)c(C)nc1C(=O)Nc1ccc(Cl)cc1Cl,6.9
OCCNc1cc2nccnc2cc1F,-6.0
COc1ccc(-c2nnc(SCC(=O)N3CCN(C)CC3)nc2-c2ccc(OC)cc2)cc1,2.4
COc1ccc(/C=C2/C(=O)NC(=S)N(c3ccccc3)C2=O)cc1C(=O)O,2.4
N#CC1=c2s/c(=C\c3ccccc3C(F)(F)F)c(=O)n2C(=N)C(C#N)C1c1ccccc1C(F)(F)F (centres undefined),3.5
SMILES,ROC1-CUL1 inh
O=C(O)COc1ccc(Br)cc1/C=C1\SC(=O)N(c2cccc(Cl)c2)C1=O,50.9*
CC1(C)C(C=C(Cl)Cl)C1C(=O)n1cncn1 (centres undefined),4.5
Cc1ccc(C(=O)O)c2c1N[C@@H](c1ccccc1F)[C@H]1CC=C[C@@H]21,33.0*
COc1ccc(N2C(=O)/C(=C/c3cc(C)n(-c4ccc(Cl)c(C(=O)O)c4)c3C)C(=O)NC2=S)c(OC)c1,79.5*
C=CCN1C(=O)/C(=C\c2cccc(OC)c2OC)C(=O)NC1=S,-6.2
CN1CCC(N2CCCC(NC(=O)c3ccc4cccc(F)c4n3)C2)CC1 (centres undefined),6.6
CCC(=O)Nc1ccc(S(=O)(=O)N2C(C)CCCC2C)cc1 (centres undefined),1.8
COc1cc(OC)c2c(=O)n(C)c(=O)n(C)c2n1,-12.7
O=C(Nc1ccc(F)c(F)c1)c1ccc(CN2CCCC2)cc1,7.1
O=C1OC(c2ccccc2)=N/C1=C\c1ccc(-c2ccc(C(=O)O)cc2)o1,12.7
CCOc1cc(/C=C2\C(=O)NN(c3ccccc3)C2=O)cc(Br)c1OCCCOc1ccc(Cl)cc1,-15.1
O=C(Cn1c(O)c(C=C2C=Nc3ccccc32)sc1=O)N1CCOCC1,3.2
O=C1C=CC(Br)=CC(C(=O)/C=C/c2ccc(F)cc2)C1=O (centres undefined),11.3
CC(=O)Nc1ccc(N2N=C(C)CC2=O)cc1,28.4*
O=C1C=C(CO)OC(CN2CCCC2)C1=O (centres undefined),1.4
O=C(COc1ccc(C2CCCCC2)cc1)Nc1ccccc1F,9.1
CCc1ccccc1N=C1S/C(=C\c2cc(Br)ccc2OCC(=O)O)C(=O)N1c1ccccc1CC,0.2
CCCCC(=Nc1ccccc1C)C1C(=O)CC(c2ccccc2)CC1=O (centres undefined),7.1
CN1C2=C(C#N)C(C(C#N)C#N)=NC2C(C)(C)c2ccccc21 (centres undefined),2.9
CCOc1cc(/C=C2/C(=N)N3N=C(c4ccc(C)cc4)SC3=NC2=O)ccc1OS(=O)(=O)c1ccc(C)cc1,1.6
CC(C)c1cccc(C(C)C)c1N1C(=O)c2ccc(N)cc2C1=O,7.9
O=C(CN1C(=O)c2cccc3cccc1c23)Nc1ccc2c(c1)OCO2,1.3
O=C(O)CCCCCN1C(=O)c2ccc3c4c(ccc(c24)C1=O)C(=O)N(CCCCCC(=O)O)C3=O,7.0
COc1ccc(/C=C(\C)c2ccc(OC)cc2)cc1,-5.6
CCOc1ccc(C(=O)Nc2ccccn2)cc1,5.9
Cc1ccccc1OCC(=O)NC(C(=O)N/N=C/c1ccc(OCc2ccccc2C#N)cc1)C(C)C (centres undefined),95.5*

# Screening data from PubChem.
